The list is not random: actives were taken first. Their share in the collection is about 2.8%.
RGS4 inh – Inhibitors of Regulator of G Protein Signaling (RGS) 4: qHTS; Transcreener GDP fluorescence polarization, RGS4-accelerated GTP hydrolysis; AID 504845, 2011; Regulator of G-protein signaling 4 (Homo sapiens), P49798; Potency, µM (titrated, usually from 114 µM), actives largely listed as inhibitors; 390,000 compounds, 0.039% hits; active means well fitted inhibition curve with a large enough effect; inconclusive means small, poorly fitted or top-dose-only effect; inactive means no such curve, though single readings can be large or run the other way; further: nearly all actives have a fitted effect of over 75% in size
Target sequence (P49798 whole entry, looked up): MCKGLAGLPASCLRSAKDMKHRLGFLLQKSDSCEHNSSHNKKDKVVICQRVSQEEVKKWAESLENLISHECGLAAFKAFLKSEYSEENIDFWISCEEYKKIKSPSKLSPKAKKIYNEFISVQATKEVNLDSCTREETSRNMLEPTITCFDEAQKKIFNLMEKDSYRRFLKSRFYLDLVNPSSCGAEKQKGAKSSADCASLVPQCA
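MLSMR compounds (23 nl, pin-transferred) preincubated 10 min at room temperature with a 500nM (2x) first reagent, then RGS4 at 900nM (2x) plus Transcreener GDP mix added; fluorescence polarization (620/688 nm) read before and after 90 min at 30 °C.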
PI4K2A inh – qHTS for small molecular inhibitors of PI4K2A; Phosphatidylinositol 4-kinase type 2-alpha (Homo sapiens), Q9BTU6; purified PI4K2A, ADP-Glo luminescence, 1 h; stronger effect = lower value; activity change, negative = inhibition, % at 76.9 µM; 420,000 compounds, 0.13% hits; AID 1346378, 2018; in the data active means activity change below about -50%; inconclusive means mostly about -30% to -49%
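In this quantitative HTS, ADP production by PI4K2A was quantified luminescently after 1 h at ambient temperature; 100 microM adenosine served as plate-quality control.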
DRD3 antagonist – qHTS of D3 Dopamine Receptor Antagonist: qHTS; D(3) dopamine receptor (Homo sapiens), P35462; D3R cells, DiscoveRx beta-arrestin luminescence, antagonist mode; stronger effect = lower value; max response, negative = inhibition, %; 360,000 compounds, 2.5% hits; AID 652054, 2013; in the data active means max response below about -50%; inconclusive means no clear call, values can overlap the other calls
Target sequence (P35462 whole entry, looked up): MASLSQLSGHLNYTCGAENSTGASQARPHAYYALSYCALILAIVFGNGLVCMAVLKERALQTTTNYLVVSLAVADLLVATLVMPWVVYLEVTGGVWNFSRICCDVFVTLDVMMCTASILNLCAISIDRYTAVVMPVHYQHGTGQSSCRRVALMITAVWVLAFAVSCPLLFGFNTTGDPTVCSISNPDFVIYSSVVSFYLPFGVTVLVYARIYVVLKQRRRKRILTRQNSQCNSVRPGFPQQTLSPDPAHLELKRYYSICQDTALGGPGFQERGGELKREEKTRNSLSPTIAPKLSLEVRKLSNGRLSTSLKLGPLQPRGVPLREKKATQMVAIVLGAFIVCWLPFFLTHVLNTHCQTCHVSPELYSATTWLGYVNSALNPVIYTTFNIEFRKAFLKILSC
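Cells plated overnight at 1500 cells/well, then exposed to library compounds with dopamine controls for 90 minutes at 37 degrees C. DiscoveRx reagent added for 30–60 minutes at room temperature; luminescence read, quantitative HTS format.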
LDHA inh – qHTS assay for inhibitors of human lactate dehydrogenase; 480,000 compounds, 0.15% hits; activity change, % (values are at about 110 or 230 µM); purified LDHA, NADH/diaphorase-resazurin fluorescence; stronger effect = lower value; L-lactate dehydrogenase A chain (Homo sapiens), P00338; AID 1347041, 2019; in the data active means activity change below about -30%; inconclusive means mostly about -25% to -30%
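Remaining NADH was detected by diaphorase (0.133 mg/mL) converting 37 µM resazurin to fluorescent resorufin, read at 0 and 20 minutes. The preceding 5-minute room-temperature reaction used 2 nM LDHA, 0.2 mM sodium pyruvate and 0.06 mM NADH at pH 7.4.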
DRD3 agonist – qHTS of D3 Dopamine Receptor Agonist: qHTS | D3R DiscoveRx beta-arrestin cells, luminescence, 90 min | AID 652048, 2013 | D(3) dopamine receptor (Homo sapiens), P35462 | 410,000 compounds, 0.58% hits | max activation, %; in the data active means max activation above about 30%
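Cells at 1500/well, incubated overnight, then treated with pinned compounds (dopamine as control) for 90 min at 37 degrees C. DiscoveRx reagent added for 30 - 60 minutes at room temperature; luminescence read.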
pAkt inh – HTS Assay for Inhibitors of Akt Phophorylation: Primary Screen | activity change, % for hits at 50 µM | Neuro2A IGF-stimulated pAkt S473 HTRF, 20 min; stronger effect = lower value | 360,000 compounds, 0.32% hits | AID 651550, 2012; in the data active means activity change below about -80%; inconclusive means mostly about -51% to -80%
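Single-point screen (50 µM final compound) in Neuro2A cells stimulated 20 min with 6 nM IGF at 37 deg C. After lysis, Ser473-phosphorylated Akt read by HTRF (ex 330 nm, em 615/665 nm) as the 665/615 ratio.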
Hits are given with their value; . = inactive; ? = inconclusive; / = not tested or not shown; [ ] = remark or other dose.

SMILES | RGS4 inh | PI4K2A inh | DRD3 antagonist | LDHA inh | DRD3 agonist | pAkt inh
O=C(NCc1cc(Cl)cc(Cl)c1)c1ccc2sc([C@H]3C[C@H](O)[C@@H](CO)O3)nc2c1 | / | . | . | . | . | .
COc1ccc(N(C(=O)c2snc(C(N)=O)c2N)C(C(=O)NC2CCCC2)c2cccs2)cc1OC (configuration not stated) | . | . | . | . | . | .
Cc1ccc(C)c(N2CCN(Cc3nnc(-c4ccc5c(c4)OCO5)o3)CC2)c1 | . | . | / | . | . | /
COc1cc(Nc2ncnc3scc(-c4ccc(Cl)cc4)c23)cc(OC)c1 | / | / | / | . | / | /
CN(Cc1ccccc1)C1CCCN(C(=O)c2ccc(Cl)s2)C1 (configuration not stated) | . | . | -82 | . | . | .
Cc1ccccc1NC(=O)c1ccc2c(Cl)c3c(nc2c1)CCC3 | / | / | / | . | / | /
O=C(O)CSc1ccc(NC(=O)Nc2ccccc2F)cc1 | . | -54 | . | . | . | .
CN(C)CCN1CCN(C2CN(Cc3cn(Cc4cccc(C(F)(F)F)c4)nn3)S(=O)(=O)C2)CC1 (configuration not stated) | / | . | -72.1 | . | . | .
COc1ccc(C(CNC(=O)c2cccc(NS(=O)(=O)c3ccccc3)c2)N(C)C)cc1 (configuration not stated) | . | . | ? | . | . | .
COc1ccc(CNC(=O)c2cc(-c3ccccc3OC)on2)cc1 | . | . | -62.7 | . | . | .
COCCn1c(C)cc(C(=O)COC(=O)c2ccc(Br)o2)c1C | . | . | -82 | . | . | .
COc1cc(C(=O)OCCCN2CCCN(CCCOC(=O)c3cc(OC)c(OC)c(OC)c3)CC2)cc(OC)c1OC | ? | . | -92.3 | . | . | .
CCN(CC)S(=O)(=O)c1cc(C)ccc1N | / | / | / | . | / | /
C=CCc1cccc(Cl)c1OCCCNC1CCCC1 | . | . | -89.0 | . | . | .
C/C(CCC(C)C)=N\Nc1ccc(S(N)(=O)=O)cc1[N+](=O)[O-] | . | . | -58 | . | . | .
Cc1ccccc1Nc1nnc(SCc2cc(=O)n3ccsc3n2)s1 | . | . | . | . | 46 | .
CCOC(=O)C1(CCOc2ccccc2)CCN(Cc2cccc3nonc23)CC1 | . | . | -88.7 | . | . | .
Cc1ccc(S(=O)(=O)c2nc(NCCN(C)C)sc2Cl)cc1 | . | . | -67.5 | . | . | .
CCN(CC)Cc1cc2ccccc2c2c1COC2 | . | . | ? | . | . | .
CC1=Nc2cc(Cl)ccc2Oc2ccccc21 | . | . | . | . | . | .
O=C(NCCN1CCN(c2ccccc2)CC1)Nc1ccc(Cl)cc1 | . | . | -55 | . | . | .
CCCCN(CC)CCCNC(=S)Nc1ccc2nc(N3CCN(CC)CC3)cc(C)c2c1 | . | . | -54 | . | . | .
CN(CCCOc1ccccc1-c1ccccc1)CCCOc1ccccc1-c1ccccc1 | / | / | / | . | / | /
COc1ccccc1/C=C/C(=O)OC(C)CN1CCOCC1 (configuration not stated) | . | . | -82.7 | . | . | .
Cc1ccc(NC2=C/C(=N/S(=O)(=O)c3cccs3)c3ccccc3C2=O)cc1C | . | . | . | . | . | .
SMILES | RGS4 inh | PI4K2A inh | DRD3 antagonist | LDHA inh | DRD3 agonist | pAkt inh
O=C(OCCN1CCCCC1)c1ccccc1Br | . | . | . | . | . | .
O=c1c(N=Nc2ccc(O)cc2)c(-c2ccccc2)[nH]n1-c1ccc([N+](=O)[O-])cc1 | . | . | -70.3 | . | . | .
Cc1cccc(-c2cc(N3CCCN(C)CC3)n3nccc3n2)c1 | / | . | ? | . | . | .
CCOCc1cc(CN2CCN(c3ccccc3OC)CC2)c(O)c2ncccc12 | . | . | / | . | . | /
COc1cc2ccccc2cc1C(=O)OCC(=O)c1c(N)n(C)c(=O)n(C)c1=O | . | . | . | . | . | .
Cc1ccc(NC(=O)c2nc[nH]c2C(=O)NCCCCNC(=O)c2[nH]cnc2C(=O)Nc2ccc(C)cc2)cc1 | . | . | . | . | 42 | .
CN(C)CCC(=O)c1ccc2c(c1)OCO2 | ? | . | -61.0 | . | . | .
Cc1cc(=O)n(CCO)c(O)c1C#N | . | . | . | . | . | .
COc1cc(C2CC(=O)Nc3nc(N4CCCCC4)sc32)cc(OC)c1OC (configuration not stated) | / | / | / | . | / | /
CC(=O)N(c1cccc(C)c1)c1nc(CSc2nnc(C)n2C2CC2)cs1 | / | / | / | . | / | /
O=S(=O)(C/C=C/c1ccccc1)Cc1cccc(F)c1 | / | / | / | . | / | /
CCCOC(=O)C1=C(C)Nc2nnnn2C1c1cc(Br)ccc1OCC (configuration not stated) | / | / | / | -31.6 | / | /
COCc1cc(=O)n2[nH]c(C)c(-c3ccc(Cl)cc3)c2n1 | / | . | -60 | . | . | .
O=c1c2ccccc2cnn1Cc1n[nH]c(=S)n1-c1cc(Cl)cc(Cl)c1 | . | . | -57 | . | . | .
N#C/C(=C\C=C\c1ccco1)C(=O)NC1CC1 | / | / | / | . | / | /
O=[N+]([O-])c1ccc(N/N=C/c2ccc(/C=N/Nc3ccc([N+](=O)[O-])cc3)cc2)cc1 | / | / | / | . | / | /
CCCCN(CCCC)Cc1cc2ccccc2c2c1COC2 | . | -81.3 | . | . | . | .
COc1ccc(/C=N/NC(=O)C[n+]2ccccc2)c(OC)c1OC | . | . | -51 | . | . | .
CC(=O)Nc1c2c3c(cccc3n(C)c1=O)C(=O)c1ccccc1-2 | ? | . | -51 | . | . | -113%
CCOC(=O)C(=C1Nc2ccccc2N1)n1c(-c2cccnc2)nc2ccccc21 | / | . | -64.8 | . | . | .
CN(CCNC(=O)CCCOc1cc(=O)n(C)c2ccccc12)Cc1ccccc1 | .[11.4 µM] | . | -93 | . | . | .
Cn1c(N)c(C(=O)COC(=O)C2CCC(C(C)(C)C)CC2)c(=O)n(C)c1=O (configuration not stated) | . | . | . | . | . | -107.7%

High-throughput results from PubChem.
